Test results as given in the supplement of paper PMC9446081.
Among all 39,000 compounds or so, about 220 (0.56%) showed activity. This is one part of a sample in which actives are shown more often than they occur. A number with no mark means an inactive call.
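Also: Wild-type cells incubated without shaking, value is the mean of two biological replicates.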

The compounds below were run on Escherichia coli K-12 BW25113 (assay: relative growth (OD600 normalised to plate interquartile mean) (fraction); higher = less growth inhibition, active = 0.2 or less). Details: 50 µM; LB; incubation time: overnight (16-24 h).
For `Cc1ccc(NC(=O)C[C@@H](N)C(=O)O)cc1`, the relative growth was 1.01.
With `C[C@H](CO)N1C[C@H](C)[C@H](CN(C)Cc2ccc(-c3ccccc3)cc2)Oc2c(NC(=O)c3nc4ccccc4s3)cccc2C1=O` the relative growth was 1.01.
For `CC(C)NC(=O)Nc1ccc2c(c1)C(=O)N([C@H](C)CO)C[C@H](C)[C@@H](CN(C)CC1CCCCC1)OCCCC[C@@H](C)O2`, the relative growth was 0.975.
`Cc1ccc(S(=O)(=O)N(C)C[C@H]2OCCCC[C@@H](C)Oc3ccc(NC(=O)Nc4c(C)noc4C)cc3C(=O)N([C@@H](C)CO)C[C@@H]2C)cc1` gave a relative growth of 0.961.
Work on `C[C@H]1CN([C@@H](C)CO)C(=O)c2cc(NS(=O)(=O)c3cccs3)ccc2O[C@@H]1CN(C)Cc1ccc(Cl)c(Cl)c1` yielded a relative growth of 0.995.
Compound `COc1ccc(C#Cc2ccc3c(c2)O[C@@H](CN(C)C(C)=O)[C@@H](C)CN([C@@H](C)CO)S3(=O)=O)cc1` has a relative growth of 1.03.
With `C[C@@H]1CN([C@@H](C)CO)C(=O)Cc2cc(NC(=O)Cn3cnnn3)ccc2O[C@H]1CN(C)C(=O)Nc1ccc(C(F)(F)F)cc1` the relative growth was 0.993.
With `O=C(O)c1c(O)c2c([nH]c1=O)CCCC2` the relative growth was 0.104 (active).
For `NCC1OC(OC2C(N)CC(N)C(OC3OC(CO)C(O)C(N)C3O)C2O)C(N)CC1O` (configuration not stated), the relative growth was 0.0445 (active).
Compound `CCOC(=O)[C@@H](C)n1ncn2cccc2c1=O` has a relative growth of 1.01.
`CN(C)C1C(O)=C(C(N)=O)C(=O)C2(O)C(O)=C3C(=O)c4c(O)ccc(Cl)c4C(O)C3CC12.Cl` (configuration not stated) was tested, and the relative growth was 0.0565 (active).
Compound `CC(=O)N[C@H]1CC[C@@H](CCNC(=O)C2CC2)O[C@H]1CO` has a relative growth of 0.943.
Work on `Cc1noc(C)c1NC(=O)Nc1cccc2c1O[C@H](CN(C)Cc1ccc(Oc3ccccc3)cc1)[C@H](C)CN([C@H](C)CO)C2=O` yielded a relative growth of 0.982.
Work on `CCc1cn([C@H]2C[C@@H](O)[C@@H](CO)O2)c(=O)[nH]c1=O` yielded a relative growth of 0.827.
`COc1ccc(S(=O)(=O)N(C)C[C@H]2Oc3c(NC(=O)C4CC4)cccc3C(=O)N([C@H](C)CO)C[C@@H]2C)cc1` gave a relative growth of 0.992.
`CS(=O)(=O)c1ccc(C(O)C(CO)NC(=O)C(Cl)Cl)cc1` (configuration not stated) was tested, and the relative growth was 0.375.
In the case of `COCC1=C(C(=O)OC(C)OC(=O)OC(C)C)N2C(=O)C(NC(=O)C(=NOC)c3csc(N)n3)C2SC1` (configuration not stated), the relative growth is reported as 0.551.
With `COc1ccc(NC(=O)N(C)C[C@H]2OCCCC[C@@H](C)Oc3ccc(NC(=O)c4ccccc4)cc3C(=O)N([C@@H](C)CO)C[C@H]2C)cc1` the relative growth was 0.994.
With `CCCC[P+](CCCC)(CCCC)Cc1ccc(NC(=O)[C@@H](Cc2ccc3ccccc3c2)N=C(NC2CCCCC2)NC2CCCCC2)cc1` the relative growth was 0.0386 (active).
Work on `CCCc1nc2c(=O)n(C)c(=O)[nH]c2n1C` yielded a relative growth of 0.999.
In the case of `CN(C)C1C(O)=C(C(N)=O)C(=O)C2(O)C(O)=C3C(=O)c4c(O)ccc(Cl)c4C(C)(O)C3CC12.Cl` (configuration not stated), the relative growth is reported as 0.0595 (active).
With `CO[C@H]1/C=C\O[C@@]2(C)Oc3c(C)c(O)c4c(c3C2=O)[C@]2(C=C(NC(=O)/C(C)=C\C=C/[C@@H](C)[C@@H](O)[C@@H](C)[C@@H](O)[C@@H](C)[C@@H](OC(C)=O)[C@@H]1C)C4=O)OCC(=O)O2` the relative growth was 0.905.
`COC(=O)c1c(C)cc(OC(=O)c2c(C)cc(O)c(C=O)c2O)c(C)c1O` was tested, and the relative growth was 0.867.
For `CC1=C(C(=O)O)N2C(=O)[C@@H](NC(=O)[C@@H](N)c3ccccc3)[C@H]2SC1`, the relative growth was 0.998.
Work on `C[C@@H]1CN([C@H](C)CO)C(=O)Cc2cc(NC(=O)Cc3cn(C)c4ccccc34)ccc2O[C@H]1CN(C)CC1CCCCC1` yielded a relative growth of 1.02.
In the case of `CCN1CCN(C(=O)NC(C(=O)NC2C(=O)N3C2SC(C)(C)C3C(=O)[O-])c2ccccc2)C(=O)C1=O.[Na+]` (configuration not stated), the relative growth is reported as 0.0465 (active).
With `COc1ccc2c(c1OCc1ccccc1)C[C@@H](C(=O)O)N(C(=O)C(c1ccccc1)c1ccccc1)C2` the relative growth was 1.02.
Compound `C[C@H](CO)N1C[C@H](C)[C@H](CN(C)C(=O)Nc2ccc(N3CCN(C)CC3)cc2)OCc2cnnn2CCCC1=O` has a relative growth of 0.983.
For `O=C(CN1CCOCC1)NCC[C@H]1CC[C@@H](NC(=O)Nc2ccccc2)[C@@H](CO)O1`, the relative growth was 1.01.
Compound `C[C@H]1CN([C@@H](C)CO)C(=O)c2cc(N(C)C)ccc2O[C@H]1CN(C)S(C)(=O)=O` has a relative growth of 0.993.
Work on `C[C@@H]1CN([C@H](C)CO)C(=O)c2cc(NS(=O)(=O)c3ccccc3)ccc2O[C@@H](C)CCCCO[C@H]1CN(C)Cc1ccc(C(=O)O)cc1` yielded a relative growth of 1.
`C[C@H]1CN([C@@H](C)CO)C(=O)c2cc(-c3ccc(C(=O)N(C)C)cc3)cnc2O[C@H]1CN(C)C(=O)c1ccncc1` was tested, and the relative growth was 0.964.
